Source: PubChem BioAssay (several laboratories)
An excerpt weighted towards active compounds, which were near 3.2% of everything screened.
PAX8 inh HTS: inhibitors of PAX8 transcriptional activity in RMG-I cells | RMG-I TPO-luciferase reporter, SteadyGlo, 24 h | inhibition, % at 12.6 µM | actives 1.2% (n = 360,000) | AID 652154;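 active means mean replicate inhibition at least 60% with every replicate also reaching 60%; inconclusive means only one of the two criteria is met; inactive means mean below 60% and not all replicates reaching 60%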;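 further: luciferase light reporting Pax8 driven TPO promoter activity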
EWS-Fli inh: inhibitors of EWS/Fli oncoprotein transcriptional activity; A673 NR0B1-luciferase reporter, viability-normalised; inhibition, % at 12.6 µM; actives 0.67% (n = 350,000);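 active means mean inhibition of at least 50% after viability correction, with every replicate also passing that limit; inconclusive means mean reaches 50% but only one of two replicates passes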;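 further: firefly luciferase signal divided by Alamar Blue viability fluorescence both relative to DMSO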
LGR2 antag: Drosophila LGR2 receptor signaling inhibition; HEK293 LGR2, CRE-luciferase, bursicon-stimulated, 4 h; inhibition, % at 9.99 µM; actives 0.35% (n = 380,000);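 active means drop in luminescence signal, shown as inhibition above about 50% in the replicate tests, limit read from the data, passing the limit was not always enough; inconclusive means probably only some replicates passing the limit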;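 further: agonist challenge used bursicon conditioned medium at about half maximal strength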
TWEAK Fn14 block: blocks TWEAK-Fn14 interaction in a reporter cell assay | inhibition, % at 10 µM | actives 2% (n = 360,000) | TWEAK-stimulated Fn14 reporter cells, luciferase luminescence, 8 h | AID 1159606; in the data active means inhibition above about 50%
TROY signal inh: blocks TROY-dependent signaling in reporter cells. actives 0.98% (n = 360,000). Q293 LMP1-TROYcd NF-kB luciferase reporter, 4 h. inhibition, % at 10 µM;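 active means compounds whose plate-normalised and pattern-corrected inhibition of the luciferase reporter signal at the single screening dose is 50% or more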
LMP1 NFkB inh: Epstein-Barr LMP1 NF-kappaB reporter inhibition | LMP1-induced NF-kappaB luciferase reporter cells, luminescence | inhibition, % at 12.5 µM | actives 0.69% (n = 350,000) | AID 504558; in the data active means inhibition above about 41%; inconclusive means no clear call, values can overlap the other calls
Hits are given with their value; – = inactive; ? = inconclusive; · = not tested or not shown; ! = a repeat was not active.

SMILES | PAX8 inh HTS | EWS-Fli inh | LGR2 antag | TWEAK Fn14 block | TROY signal inh | LMP1 NFkB inh
CO[C@H]1CN(C)C(=O)c2cc(NS(C)(=O)=O)ccc2OC[C@H](C)N(Cc2ccccn2)C[C@@H]1C | · | – | – | · | · | ·
COc1cc(CN(C)C)cc(C=O)c1O | · | · | · | – | – | –
O=C(Nc1ccccc1F)N[C@@H]1C=C[C@@H](CC(=O)N2CCCCC2)O[C@H]1CO | – | – | – | · | · | ·
Cc1ccc(-c2nc(-c3nccc4ccccc34)oc2-c2ccccc2)cc1 | – | – | ? | – | 62.5 | –
Cn1cc(/C=C/c2cc[n+](C)cc2)c2cc(F)ccc21 | · | · | · | – | – | –
OCCN1CCN(CC/C=C2/c3ccccc3Sc3ccc(Cl)cc32)CC1 | – | – | · | – | – | 79.5
COc1ccc(CN(C)C[C@H]2OCCCC[C@H](C)Oc3ccc(NC(=O)Nc4cccc5ccccc45)cc3C(=O)N([C@@H](C)CO)C[C@H]2C)cc1 | – | – | – | · | · | ·
C/C=C/c1ccc([C@@H]2[C@@H](CO)N(C(C)=O)[C@@H]2CN(CC)C(=O)CN(C)C)cc1 | – | – | – | · | · | ·
C[C@@H]1CN([C@H](C)CO)C(=O)c2cc(N(C)C)ccc2O[C@@H]1CN(C)Cc1ccncc1 | – | – | – | · | · | ·
Cc1noc(/C=C/c2ccco2)c1S(=O)(=O)N1CCC(C(=O)NCc2ccco2)CC1 | – | · | · | – | – | –
Cn1c(N)c(C(=O)COC(=O)c2ccccc2C(=O)c2ccc(Cl)c([N+](=O)[O-])c2)c(=O)n(C)c1=O | · | · | · | 87.7 | 65.1 | –
O=c1cc(-c2ccccc2)nc(Sc2ccc([N+](=O)[O-])cc2[N+](=O)[O-])[nH]1 | – | – | – | 52.3 | – | –
CCOc1ccc(-n2c(=S)sc3c(=O)[nH]c(SCC(=O)NCC4CCCO4)nc32)cc1 (stereo not drawn) | 110 | – | – | – | – | –
O=C(CSc1nccn(-c2ccc3c(c2)OCCO3)c1=O)Nc1ccccc1 | · | – | – | 62 | 66 | –
Cc1sc2ncnc(N3CCC(C(=O)NNC(=O)COc4cccc(C(F)(F)F)c4)CC3)c2c1C | – | – | – | 56 | – | –
CCCCNc1c(-c2ccc(OC)c(SC3CCCCC3)c2)nc2ccc(C)cn12 | – | – | 52! | 59! | – | –
COC(=O)c1[nH]c2ccccc2c1NC(=O)CN1CCN(C(=O)c2ccco2)CC1 | · | · | · | 87 | · | –
Cn1cnc(C(=O)NCc2ccc(CNC(=O)OC(C)(C)C)cc2)c1C(=O)NCc1ccc(CNC(=O)OC(C)(C)C)cc1 | – | – | – | 58 | – | –
O=C(C[C@@H]1CC[C@H]2[C@@H](COC[C@H](O)CN2Cc2ccc(Oc3ccccc3)cc2)O1)N1CCc2ccccc2C1 | 105.7 | – | · | · | · | ·
COc1ccc(CN(C)C[C@@H]2OCCCC[C@H](C)Oc3ccc(NC(=O)Nc4cccc5ccccc45)cc3C(=O)N([C@H](C)CO)C[C@H]2C)cc1 | 80 | – | · | · | · | ·
O=C(C[C@H]1C[C@@H]2c3cc(NC(=O)NC4CCCC4)ccc3O[C@@H]2[C@@H](CO)O1)NCc1cccnc1 | – | – | – | · | · | ·
C[C@H](CO)N1C[C@H](C)[C@H](CN(C)S(=O)(=O)c2ccc(C#N)cc2)Oc2ncc(C#Cc3ccc(C(F)(F)F)cc3)cc2C1=O | 74 | · | – | · | · | ·
Cc1cccc(S(=O)(=O)N2C[C@H](O)COC[C@H]3O[C@@H](CC(=O)N4CCN(C)CC4)CC[C@@H]32)c1 | – | – | – | · | · | ·
COc1cccc(CNC(=O)C[C@@H]2C=C[C@@H](NC(=O)C3CCC3)[C@H](CO)O2)c1 | – | – | – | · | · | ·
CCOC(=O)C1=C(C)N=c2s/c(=C\c3ccc(O)c([N+](=O)[O-])c3)c(=O)n2C1c1ccccc1OC (stereo not drawn) | – | – | – | – | – | –
SMILES | PAX8 inh HTS | EWS-Fli inh | LGR2 antag | TWEAK Fn14 block | TROY signal inh | LMP1 NFkB inh
CCC(=O)Nc1ccc2c(c1)OC[C@H](C)N(CCc1ccccc1)C[C@H](C)[C@@H](OC)CN(C)C2=O | · | – | – | · | · | ·
COCCN1CCN(C(=O)c2cc(COc3ccc(F)c(F)c3)on2)CC1 | – | – | – | 77 | – | –
C[C@@H]1CCCCO[C@@H](CN(C)S(=O)(=O)c2ccccc2)[C@H](C)CN([C@H](C)CO)C(=O)c2cc(NS(=O)(=O)c3cccs3)ccc2O1 | – | – | – | · | · | ·
Cc1ccc2nc(-c3ccc(NC(=O)Cc4cccs4)cc3)[nH]c2c1 | · | – | – | – | – | –
[O-]C(=C(C(=S)Nc1cccc2ccccc12)[n+]1ccccc1)c1ccc2c(c1)OCCO2 | · | · | · | 102.9 | 79.2 | –
C=C1C(=O)[C@]23C[C@H]1CCC2[C@@]1(C)C(C[C@@H]3O)[C@](C)(C(=O)O)C[C@H](O)[C@@H]1O (stereo partly drawn) | – | – | – | – | – | ·
CC1CCC(C(C)C)C(OC(=O)C[n+]2cc(-c3ccc(Cl)cc3)n3c2CCC3)C1 (stereo not drawn) | – | – | – | – | 55 | –
O=C(c1ccccc1)N1CCC(c2nc(-c3ccc(S(=O)(=O)N4CCOCC4)cc3)no2)CC1 | · | · | · | 62 | · | –
O=C(CC1CC1)N1CC(=O)N2[C@@H](CO)[C@H](c3ccc(C#Cc4ccccc4)cc3)[C@@H]2C1 | · | – | – | · | · | ·
COc1cccc(CNC(=O)C[C@@H]2C=C[C@@H](NC(=O)C3CC3)[C@@H](CO)O2)c1 | – | – | – | · | · | ·
CCCCSC(=S)NC1CCS(=O)(=O)C1 (stereo not drawn) | – | – | – | 57 | – | –
COc1ccc(C(=O)N/C(=C\c2cn(C)c3ccccc23)C(=O)OCC(C)C)cc1 | 70 | – | – | – | – | –
Cc1nn(-c2ccccc2)c(Cl)c1C(=O)N1CCN(c2ncnc3c2cnn3-c2ccccc2)CC1 | · | · | · | 106 | 85 | 53
N#C[C@@H]1N[C@@H](CO)[C@@H]1c1ccc(C#CC2CCCCC2)cc1 | – | – | – | · | · | ·
C[C@H]1CCCCO[C@@H](CN(C)S(=O)(=O)c2cccs2)[C@@H](C)CN([C@@H](C)CO)C(=O)c2cc(NC(=O)Nc3ccc(C(F)(F)F)cc3)ccc2O1 | – | – | – | · | · | ·
N#Cc1ccc(NC(=O)COC(=O)CNC(=O)C2CCCCC2)cc1 | · | · | · | – | – | –
Cc1ccc(-c2cc(C(=O)N/N=C/c3c(C)nn(-c4ccccc4)c3C)n[nH]2)s1 | – | – | – | 51 | – | –
COCC(=O)N1CC2(CCN(C(=O)c3ccccn3)CC2)c2c(n(C)c3cc(OC)ccc23)[C@@H]1CO | – | – | – | · | · | ·
COc1ccc(NC(=O)Cc2coc3cc(C)c(C(C)C)cc23)cc1S(=O)(=O)N1CCOCC1 | – | – | – | 53.0 | – | –
COc1cnn(-c2cccc(C)c2)c(=O)c1Cl | – | – | · | – | – | –
C[C@@H](CO)NC(=O)c1ccc2c3n(nc2c1)-c1ccccc1CO3 | – | – | ? | 53 | – | –
O=C(/C(=C/O)N=Nc1ccccc1Cl)c1ccccc1 | – | – | – | 58 | 52 | –
CCCNC(=O)Nc1ccc2c(c1)C(=O)N(C)C[C@H](OC)[C@H](C)CN(C(=O)CC)[C@H](C)CO2 | – | – | – | · | · | ·
O=C(C[C@H]1C=C[C@H](NC(=O)C2CCOCC2)[C@H](CO)O1)Nc1ccc(-c2ccccc2)cc1 | – | – | – | · | · | ·
